40 sequences from the OligoGym collection can be followed below.
Note: reference of the scale not given here.

The first assay has as its target POLH. Description: pooled miR-30 sensor sort-seq; sequence = guide strand. Conditions: shRNA.
Consider ATAACTTCTTAGCATCATCTGC, for which the sensor-assay potency score (higher = more potent) is -0.998.
On the same count and under the same terms, under TTACAGTTCTTGATGACAGTAA stands 0.425; under TTGTACTGTACAACTGCACAAG, -0.852; under TATTGTGTGAAATTCCAGCTGA, 0.557.
The same measure, in the same setting: under TAACTTTCTGCCTTTCTGCAGC stands -0.259; under TATCAATCTGAAGAGAATCGAG, -0.521.
Turning to TACACGAATGCTCACAACCAGC, the sensor-assay potency score (higher = more potent) is -1.33.

A further assay deals with POLN. The assay is described as above. The settings on record: shRNA.
In turn, TTGATCTTGTGAACCTGCCTGT gave a sensor-assay potency score (higher = more potent) of 0.754.
Turning to TTTTTGGTCAGCAGACAGCTGA, the sensor-assay potency score (higher = more potent) is -1.02.
Consider TTTGTTTACTTGTTTTCTCTGA, for which the sensor-assay potency score (higher = more potent) was -0.00359.
The sequence TTTACTAACACCACAATTCCTC came in with a sensor-assay potency score (higher = more potent) of -0.28.
On the same count and under the same terms, under TAATGGATGAAGGTCTCGCAGA stands -0.869; under TTCATTATTTATATTCTCCATT, -0.758.
Consider TTATAAGAAACCGTTCTCCTGC, for which the sensor-assay potency score (higher = more potent) is 0.596.
Still for that read-out and setting: under TCTATTTGAATGTAGATGCATG stands -0.558; under TGACTTGATCTTGTGAACCTGC, 0.614.
Still for that read-out and setting: the figure for TTGCCATAAACCATAATCCTTC is -1.02.
Sequence TTGCTCGTTATAAGAAACCGTT displayed a sensor-assay potency score (higher = more potent) of -0.677.

For the next assay, the target named is POLR2B. Described as above. Conditions: shRNA.
TTTTCTCTTTAGTAACACCAGG had a sensor-assay potency score (higher = more potent) of -1.3.
As for TATCAAACCATCATCATCCAGC, the sensor-assay potency score (higher = more potent) was -0.225.
Same read-out and setting: under TAAAAGATTAGAAATCTTCTGC stands 0.528; under AAGATTGCAAACATGAACCTGA, 0.822; under TTTCTCTTTAGTAACACCAGGC, -0.352.
Sequence TATATGTGGAACAATAAGCTAC displayed a sensor-assay potency score (higher = more potent) of -0.462.
Sequence TAGTGCAACATTCTGTTCTTGG gave a sensor-assay potency score (higher = more potent) of 0.768.
The same measure, in the same setting: the figure for TAGGAACTGATTACAATCCAGC is -0.664; for TTTTACAAAATTTATATCCTTC it is 0.417.
Still for that read-out and setting: under TTCTAAAATATCTCTGTCGGAC stands -0.797.
Still for that read-out and setting: under TTCTTTTTGTAAAACTTCCTTT stands -0.613; under TATTATGCAACTGTCTTGGTTT, -0.109.

A further assay concerns the target POLR3B. Described as above. The settings on record: shRNA.
Turning to TATATGAGTCTGTTGCTCCTTT, the sensor-assay potency score (higher = more potent) came out at 0.252.
TAAATTTTTTGAACAAGTCTTC registered a sensor-assay potency score (higher = more potent) of -0.054.
Turning to TATCCTTTAGGTCACATCCATC, the sensor-assay potency score (higher = more potent) is -1.12.
In the case of TTAAGTACCACATAGGGTCAGC, the sensor-assay potency score (higher = more potent) is -0.683.
As for TAACAATGAAGTAGCCACCTGG, the sensor-assay potency score (higher = more potent) is -0.287.
In the case of TAGCTCATCACAGCAACTGTTG, the sensor-assay potency score (higher = more potent) is -0.674.
Turning to TTTCCTTGTAGCAGCATCCAAC, the sensor-assay potency score (higher = more potent) is -0.877.
On the same count and under the same terms, under TTTATTAATTGTGTGTTCGTAC stands 0.467.
Turning to TTACATTGAAGCTTTCTTCAAC, the sensor-assay potency score (higher = more potent) was 0.0741.
In turn, TTGGTGTATCGTTTCAACGTAC registered a sensor-assay potency score (higher = more potent) of -0.297.
